TbPYK inhibitor: T. brucei pyruvate kinase inhibition | Q57TT1 | TbPYK enzyme, Kinase-Glo Plus ATP luminescence, 45 min | Potency, µM (series often up to 76.8 µM), inactives show at the highest dose activity, negative = inhibition, usual class: inhibitors | hit rate 0.12% among 410,000 | AID 624173; also: potency is read from the fitted curve at half-maximal effect; nearly all actives have a fitted effect of over 50% in size
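ADP (130 uM final) triggers the TbPYK reaction after compound addition; incubation is 45 min at room temperature. Kinase-Glo Plus is then added and luminescence imaged. Normalized data are fitted to concentration-effect curves.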
HCMV antiviral: inhibitors of human cytomegalovirus; AID 1259415; hit rate 4.5% among 410,000; HFF cells, HCMV-luciferase reporter, 72 h; active compounds read low; activity change, negative = inhibition, % at 57.5 µM; in the data active = activity change below about -60%; inconclusive = no clear call, values can overlap the other calls; inactive = above about -39%
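HFF cells seeded 16 h at 37C, treated with compounds, infected with luciferase-reporter HCMV at MOI 1 PFU/cell; luciferase read at 72 h post infection, normalized to buffer-only and Salinomycin controls.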
Vaccinia Venus: vaccinia inhibition (Venus reporter); Vaccinia virus Venus reporter expression, fluorescence; Potency, µM (doses to about 36.5 µM), without a hit: at the top dose activity change, negative = inhibition, actives largely listed as inhibitors; hit rate 0.46% among 330,000; AID 720580; calls by dose curve; tested in A549 cells; also: potency is read from the fitted curve at half-maximal effect; nearly all actives have a fitted effect of over 30% in size
VACV mCherry inh: vaccinia inhibition (mCherry reporter). AID 720579. Potency, µM (highest dose often 36.5 µM), without a hit: top-dose activity change, negative = inhibition, actives largely listed as inhibitors. Vaccinia virus mCherry reporter infection, fluorescence. hit rate 0.63% among 310,000; calls by dose curve; tested in A549 cells; also: potency is read from the fitted curve at half-maximal effect; nearly all actives have a fitted effect of over 35% in size
LmPK inhibitor: inhibitors of Leishmania mexicana pyruvate kinase; hit rate 0.37% among 290,000; AID 1721; Potency, µM (doses to about 57.5 µM), without a hit: at the highest dose activity change, negative = inhibition, usual class: inhibitors; purified LmPK, Kinase-Glo ATP luminescence, 1 h; also: potency is read from the fitted curve at half-maximal effect
Target sequence (Q27686 whole entry, looked up): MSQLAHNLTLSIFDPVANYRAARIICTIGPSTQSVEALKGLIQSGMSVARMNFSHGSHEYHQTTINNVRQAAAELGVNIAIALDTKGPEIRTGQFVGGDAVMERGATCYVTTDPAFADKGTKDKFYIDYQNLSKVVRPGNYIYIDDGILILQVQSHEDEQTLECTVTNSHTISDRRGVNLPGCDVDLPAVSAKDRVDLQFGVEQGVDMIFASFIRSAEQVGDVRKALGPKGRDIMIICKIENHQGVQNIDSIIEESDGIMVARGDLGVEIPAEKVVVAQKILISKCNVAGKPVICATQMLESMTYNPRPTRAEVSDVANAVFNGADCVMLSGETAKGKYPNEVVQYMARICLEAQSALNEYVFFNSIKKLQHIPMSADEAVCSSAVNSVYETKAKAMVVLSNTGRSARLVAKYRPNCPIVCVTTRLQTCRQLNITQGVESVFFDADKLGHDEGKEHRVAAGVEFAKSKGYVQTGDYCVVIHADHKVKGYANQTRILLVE
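Purified LmPK (0.1 nM) with 0.5 mM PEP and 0.1 mM ADP in imidazole buffer pH 7.2 with MgCl2/KCl, 1 h at room temperature. ATP formed was read by luciferase luminescence and normalized to no-enzyme and uninhibited controls.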
The depositor's hits bear a star; i = inactive; ? = inconclusive; . = no result shown; [ ] = another dose, or the depositor's remark. Shown are actives, neighbours in structure and some others; about 5% of the full set was active somewhere. Unless noted, calls follow the shape of the dose curve; as a rule, active = well fitted curve in the direction sought with a large enough effect; inconclusive = small, poorly fitted or top-dose-only effect, or another doubt; inactive = no such curve, though single readings can be large; an effect the other way counts as inactive or inconclusive. % is scaled to controls: 0 for no effect and ±100 for the full control effect.

SMILES	TbPYK inhibitor	HCMV antiviral	Vaccinia Venus	VACV mCherry inh	LmPK inhibitor
O=C1c2ccccc2C(=O)N1Cc1ccccc1F	3.3%	-29.3	-4.1%	23.7%	0.0%
CC(C)CCNC(=O)Cn1c2c(c(-c3ccccc3Cl)cc1=O)CCC2	0.0%	-79.8*	-23.6%	-4.4%	0.8%
COc1cc(/C=N/NC(=O)CCN2CCCCC2)ccc1O	-0.3%	-22.3	?	?	4.9%
Cc1csc2nc(COC(=O)c3ccc(NC(=O)c4ccccc4Br)cc3)cc(=O)n12	-0.4%	-72.4*	-7.7%	-13.7%	.
O=C(NC(=S)Nc1nc(-c2ccc(Br)cc2)cs1)c1ccco1	-5.6%	?	-2.5%	-18.1%	3.9%
CCOc1cc(CNCc2ccccc2)ccc1OCc1ccc(Cl)cc1	-0.3%	-84.5*	?	?	1.3%
Cc1ccccc1Nc1nc(N)nc(CSCc2c(C)noc2C)n1	-1.4%	-17.2	4.9%	0.1%	1.5%
C[C@@H](C(=O)Nc1ccc2c(c1)OCCO2)n1c(=O)[nH]c2ccccc2c1=O	3.9%	-70.1*	.	.	-1.5%
CN(C)CCNC(=O)c1cccc(-c2cnc3c(NC=O)cc(-c4cc(F)c(F)c(F)c4)cn23)c1	-3.7%	-75.5*	?	-15.8%	.
O=C(c1cc(-c2cccnc2)nc2ccccc12)N1CCN(S(=O)(=O)c2cccs2)CC1	-5.1%	0.0	.	.	.
Cn1c(=O)c2c(-c3ccccc3)n3c(c2n(C)c1=O)C(c1ccc([N+](=O)[O-])cc1)Nc1ccccc1-3 (stereo unspecified)	-11.5%	-68.0*	-12.3%	-20.9%	.
O=c1cc(-c2cccnc2)oc2c1ccc1ccccc12	0.8%	-35.0	-1.9%	-5.4%	1.9%
Cc1ccc(S(=O)(=O)CCSc2ccc(C(F)(F)F)cn2)cc1	-1.4%	27.3	.	.	-3.0%
Cc1ccc(C)c(N2CCN(C(=O)c3ccc(Cn4c(=S)[nH]c5ccc(N6CCOCC6)cc5c4=O)cc3)CC2)c1	-3.0%	85.8	-12.9%	-9.9%	-1.7%
Cn1nnc2cc(NC(=O)Nc3cccc(Cl)c3)ccc21	4.2%	-102.4*	.	.	-4.5%
CN(C)c1ccc(/C=C/c2ccc3ccccc3n2)cc1	?	.	-5.3%	11.7%	?
COC(=O)CNc1c(-c2ccccn2)nc2ccc(Br)cn12	-5.1%	143.9	.	.	15.8µM*
Cc1ccc(CNC(=O)Cc2ccc(-n3c(=O)[nH]c4ccsc4c3=O)cc2)cc1	-4.3%	-61.7*	-27.9%	?	-4.9%
CC(C)N=C1NN=C(c2ccc(Cl)c(Cl)c2)CS1	-11.3%	86.3	-12.9%	-16.6%	6.1%
CCOC(=O)c1sc2nc(C)cc(-c3ccccc3)c2c1N	-3.6%	?	-17.2%	i	-1.8%
CCOc1ccc(Nc2c3ccccc3nc3ccccc23)cc1	2.4%	-80.6*	?	5.62µM*	0.1%
CCCCCCNC(=O)c1cn(CC)c2cc(N3CCN(C)CC3)c(F)cc2c1=O	3.6%	1.7	.	.	7.1%
O=C(CSc1ccc(-c2ccco2)nn1)c1ccc(F)cc1	20µM*	-12.2	-14.6%	i	-8.2%
Cc1cccc(C(=O)N2CCCC(Nc3ccc(C)c(C)c3)C2)n1 (stereo unspecified)	-3.5%	-19.5	.	.	1.2%
COCCNC(=O)c1cccc2c1C(=O)c1ccc(N3CCOCC3)cc1S2(=O)=O	-3.0%	-102.4*	-4.0%	i	.
SMILES	TbPYK inhibitor	HCMV antiviral	Vaccinia Venus	VACV mCherry inh	LmPK inhibitor
O=P(O)(O)OC[C@H]1O[C@](O)(COP(=O)(O)O)[C@@H](O)[C@@H]1O	-7.5%	.	.	.	.
Cc1cc(Cl)ccc1NC(=O)CCS(=O)(=O)c1ccc2c(c1)CC(C)N2C(=O)C1CC1 (stereo unspecified)	-6.4%	-65.1*	-17.3%	-10.7%	.
COc1cc2cc(OC(C)=O)c3cc4c(cc3c2c(OC)c1OC)OCO4	2.6%	14.5	-4.3%	-3.5%	.
O=C(O)Cc1csc(-c2ccccc2)n1	-3.9%	-63.2*	-8.8%	i	-3.5%
CC(C)[C@H](N)C(=O)N[C@H]1CCC2C3CC=C4C[C@@H](O)CC[C@]4(C)C3CC[C@@]21C (stereo partly specified)	3.8%	-16.9	12.6µM*	?	.
CCn1c2c(c(=N)c3c1CCC3)CCCC2	4.4%	-67.2*	-9.2%	i	-4.4%
CCCCc1c(O)nc2sc3cc(OC)ccc3n2c1=O	0.5%	67.4	-13.6%	.	-7.2%
CC(C)(C)c1cnnn1-c1cccc([N+](=O)[O-])c1	-0.6%	-66.1*	-11.3%	-14.3%	-9.1%
CCN(CC)CCCNC(=O)c1sc2nc(-c3ccc(F)cc3)cn2c1C	-4.7%	34.2	.	.	-0.5%
COc1ccccc1-c1ncn(Cc2cccc(-c3ccccc3)c2)c1CC(C)C	-6.0%	?	?	?	.
COC(=O)CC1=C(C(=O)OC)C(c2cccs2)C(C#N)=C(N)O1 (stereo unspecified)	-7.6%	-100.7*	?	-9.6%	0.4%
Cc1ccc(N(Cc2cccs2)C(=O)COc2ccccc2[N+](=O)[O-])cc1	4.1%	-68.3*	-11.9%	-12.6%	.
CCCCCCCCn1c2c(c(=N)c3ccccc31)CCC2	-2.0%	-97.0*	?	?	-3.7%
CCCCOc1ccc(C(=O)Nc2ccc3c(c2)CCCN3C(=O)c2cccs2)cc1	1.8%	-87.4*	?	?	.
O=C(O)C1(c2ccccc2)CCN(S(=O)(=O)c2ccc(Cl)s2)CC1	6.6%	-4.1	.	.	7.1%
Cc1[nH]nc2c1C(c1ccco1)C(C#N)=C(N)O2 (stereo unspecified)	-6.6%	-26.5	-10.8%	i	4.8%
CCOC(=O)/C=C/S(=O)(=O)c1ccc(NC(C)=O)cc1	4.6%	-98.9*	.	.	-0.6%
CCOC(=O)C1CCN(C(=O)c2cc(-c3ccncc3)nc3ccccc23)CC1	0.1%	4.1	.	.	.
Cc1ccc2oc(=O)c(-c3nc4ccc(C)cc4[nH]3)cc2c1	0.3%	?	?	?	.
COc1ccc2nc(N(CCN(C)C)C(=O)c3ccc4ncsc4c3)sc2c1	-28.5%	35.9	-7.0%	-0.4%	.
CC1=CC(C)(C)N2C(=O)C(=O)c3cc(OC(=O)c4ccco4)cc1c32	-5.5%	-87.8*	1.9%	-16.3%	-12.1%
Cc1ccc(S(=O)(=O)n2nccc2-c2c(-c3ccc(Cl)cc3)noc2C)cc1	6.5%	-95.9*	1.3%[7.34 µM]	?	1.6%
Cc1nnc(NS(=O)(=O)c2ccc(N=Nc3ccc(N)nc3N)cc2)s1	-8.8%	16.7	-14.4%	-22.6%	.
CCOc1cc(C(=O)NCc2ccccc2)ccc1OCC(=O)N1CCCCC1	4.3%	-2.9	.	.	.
CN(C(=O)c1ccc(NC(=O)Cc2ccc(NC(=O)C3CCCN(C(=O)C4CC4)C3)cc2)cc1)C1CCCC1 (stereo unspecified)	0.9%	6.4	7.1%	-1.7%	.
O=C(O)c1ccccc1CSC1=NCCS1	-26.3%	-9.9	.	.	-3.1%
